CYP2C9 inhib – blocks human cytochrome P450 2C9 | P11712 | CYP2C9 Supersomes, luciferin-H conversion, luminescence | inhibition, % at 5 µM | 96,000 tested, 20% active | AID 777;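 active = blocking of liver enzyme CYP2C9 beyond about 50% at 5 µM, limit read from the data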
PLAP act – human PLAP activation; P05187; purified PLAP enzyme, luminescent substrate read-out; stronger effect = higher value; activation fold at 20 µM; 96,000 tested, 1.2% active; in the data active = activation fold above about 2
CYP2C19 activ – cytochrome P450 2C19 (human) activation; recombinant CYP2C19, luciferin-H EGE luminescence; stronger effect = higher value; 0 = fully inhibited enzyme, 1 = untreated enzyme; 96,000 tested, under 10 active; P33261; AID 1025; activation factor at 5 µM;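 active = activation factor of at least 2 at 5 µM in the primary screen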;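 note: 0 = wells with 2.5 mM tranylcypromine and 1 = vehicle-only wells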
Target sequence (P33261 whole entry, looked up): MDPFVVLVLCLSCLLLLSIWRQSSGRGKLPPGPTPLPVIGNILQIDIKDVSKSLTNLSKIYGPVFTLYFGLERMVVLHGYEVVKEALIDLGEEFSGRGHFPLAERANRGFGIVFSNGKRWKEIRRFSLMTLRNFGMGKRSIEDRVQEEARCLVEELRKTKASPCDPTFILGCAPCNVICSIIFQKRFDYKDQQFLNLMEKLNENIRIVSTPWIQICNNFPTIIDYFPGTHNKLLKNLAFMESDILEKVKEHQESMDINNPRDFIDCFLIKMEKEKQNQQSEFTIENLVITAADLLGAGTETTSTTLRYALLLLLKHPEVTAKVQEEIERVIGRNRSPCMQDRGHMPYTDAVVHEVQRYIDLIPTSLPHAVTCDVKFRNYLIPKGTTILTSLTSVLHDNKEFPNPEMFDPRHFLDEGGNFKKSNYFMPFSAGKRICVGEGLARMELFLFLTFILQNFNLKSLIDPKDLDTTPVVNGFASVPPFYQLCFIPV
CYP2C9 act – increases human cytochrome P450 2C9 activity | recombinant CYP2C9, luciferin-H conversion, luminescence; stronger effect = higher value; factor 1 = untreated enzyme, 0 = blocked | 96,000 tested, 1.4% active | activation factor at 5 µM | P11712 | AID 1024;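 active = activation factor of 2 or more for CYP2C9 at a 5 µM dose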;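 note: 0 = sulfaphenazole-blocked wells and 1 = vehicle-only wells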
CYP2C19 inhib – blocks human cytochrome P450 2C19; P33261; CYP2C19 Supersomes, luciferin-H EGE luminescence, 30 min; inhibition, % at 5 µM; 96,000 tested, 21% active; AID 778;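 active = CYP2C19 inhibition above a set limit at 5 µM in the primary screen, cut at about 50% in these data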;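 note: plate controls were negative control wells for no effect and 2.5 mM tranylcypromine positive control for full effect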
* hit, by the source's call. Shown are actives, neighbours in structure and some others; about 31% of the full set was active somewhere.

SMILES	CYP2C9 inhib	PLAP act	CYP2C19 activ	CYP2C9 act	CYP2C19 inhib
Cn1c(SCc2ccccc2Cl)nnc1-c1cnccn1	9	1	0.2	0.9	77*
Cc1ccc(NC(=O)N(Cc2cccnc2)Cc2ccco2)cc1C	78*	0.9	0	0.2	96*
O=C(c1cc2c(s1)-c1ccccc1OC2)N1CCN(c2ccccc2)CC1	71*	1.3	0.3	0.3	72*
O=[N+]([O-])c1cccc(-c2ccc(/C=N/NC(=S)Nc3ccccc3)o2)c1	-6	1	1.1	1.1	-13
CCc1nnc(NC(=O)c2ccc(S(=O)(=O)NCC(C)C)cc2)s1	-5	1.2	1	1	-2
O=S(=O)(c1ccc(OCC(O)CN2CCCC2)cc1)N1CCOCC1 (centres undefined)	38	1.3	1	0.6	0
COc1ccc(S(=O)(=O)NCCSC(C)(C)C)cc1	16	0.9	0	0.8	96*
CCOC(=O)c1c(NC(=O)CNCCO)sc(C)c1C	65*	1.9	0.7	0.3	33
COc1ccc(/C=N/NC(=O)c2[nH]ncc2Br)c(OC)c1	-105	1.6	0.6	2*	36
CCn1c(C)nc2cc(C(=O)NNS(=O)(=O)c3c(C)c(C)cc(C)c3C)ccc21	-2	2*	0.5	1	55*
Cc1ccc(C)c(N2CCN(C(=O)C(Cc3ccccc3)n3cccc3)CC2)c1 (centres undefined)	24	1.2	0	0.8	97*
CCc1c(C(=O)NNC(=S)NCC(C)C)csc1C	-6	1.2	0.9	1.1	13
O=C(c1cccs1)N1CCN(CCCc2ccccc2)CC1	27	1	0.7	0.7	26
COC(=O)c1cc(=O)n(Cc2ccco2)c(=Nc2ccc(F)c(Cl)c2)s1	69*	1.2	0.4	0.3	64*
O=C(CCC(=O)NC1CCN(Cc2ccccc2)CC1)NCc1ccco1	-9	1.1	1	1.1	4
O=C(O)c1c(Cl)c(Cl)c(Cl)c(Cl)c1C(=O)N1CCOCC1	19	0.8	0.9	0.8	8
C=CCN1C(=O)C(O)=C(C(C)=O)C1c1ccccc1F (centres undefined)	15	1	1.2	0.9	-20
O=C(/C=C/NNC(=O)c1ccccc1)c1ccccc1	7	1.4	0.8	0.9	17
Cc1noc(NS(=O)(=O)c2ccc(NC(=O)CSc3nc4ccccc4s3)cc2)c1C	-14	1.1	1.2	1.1	-20
COC(=O)c1[nH]c2cc(OC)c(OC)cc2c1NC(=O)c1cccc(OC)c1	59*	1.6	0.9	0.4	6
COc1ccc(N/C=C\C(=O)c2ccc3c(c2)OCO3)cc1	-19	0.8	0.7	1.2	27
Cc1ccc(N(C(=O)CNC(=O)c2ccco2)C(C(=O)NC2CCCC2)c2cccnc2)cc1C (centres undefined)	4	1.4	1	1	5
Cc1cccc(NC(=O)c2cc(NC(=O)c3ccco3)ccc2Cl)n1	34	1	0.9	0.7	14
Fc1ccc(NCc2cccnc2)cc1F	17	0.8	0.6	0.8	39
CCOC(=O)c1c(C)sc2c1N(C(=O)CN1CCOCC1)c1cc(Cl)ccc1S2	14	1.5	0.8	0.9	20
SMILES	CYP2C9 inhib	PLAP act	CYP2C19 activ	CYP2C9 act	CYP2C19 inhib
Cc1ccccc1C(C(=O)NCc1ccccc1)N(Cc1ccco1)C(=O)c1ccccn1 (centres undefined)	34	1.4	0.5	0.7	54*
COc1ccc(Cl)cc1-c1n[nH]c(=S)o1	-7	1.2	1	1.1	-4
O=C(CCN1C(=O)C2C3C=CC(C3)C2C1=O)N1CC(=O)N(CCc2ccccc2)C(=O)C1 (centres undefined)	-10	1	1	1.1	2
COc1ccc(C2NC(=O)NC3=C2CCc2ccccc23)cc1 (centres undefined)	16	1.1	0.2	0.8	81*
COc1ccc(S(=O)(=O)N2CCC(O)(c3ccc4c(c3)OCO4)CC2)cc1	-17	1	1	1.2	3
COC(=O)c1ccc(OC)c(CSc2nnc(-c3ccc(C(C)(C)C)cc3)o2)c1	84*	0.9	0.1	0.2	90*
CC1CCN(C(=O)CSc2nnc(CNC(=O)c3ccco3)o2)CC1	-10	0.9	1.1	1.1	-7
CN(C)c1nccc(Nc2ccccc2)c1C#N	49	1	0.5	0.5	51*
O=C(Oc1ccc2c(-c3ccccc3)cc(=O)oc2c1)C1CCCCC1	32	1.2	0.7	0.7	32
C=CCN(CC(=O)Nc1c(C)cccc1CC)C(=O)SCCC	12	1	0.4	0.9	65*
O=C(c1cc2nc(-c3cccs3)cc(C(F)(F)Cl)n2n1)N1CCCc2ccccc21	89*	1.5	0.7	0.1	32
Cc1ccc(OC(C)C(=O)N2CCCc3ccccc32)cc1 (centres undefined)	44	0.8	0.5	0.6	54*
COc1ccc(OC)c(-n2nnnc2SCC(=O)Nc2ccc3c(c2)OCCO3)c1	42	0.8	0.7	0.6	33
O=C(c1cccc(Cl)c1)N(Cc1cccs1)C1CCS(=O)(=O)C1 (centres undefined)	0	1	0.7	1	32
COc1ccc(CCNC(=O)CSc2ncnc3c2oc2ccccc23)cc1OC	82*	1.7	0.5	0.2	51*
O=S(=O)(N/N=C/c1ccc2c(c1)OCCO2)c1ccc(Cl)cc1	71*	1.2	0.7	0.3	32
COc1cc(C2C(C(C)=O)=C(O)C(=O)N2CCc2c[nH]c3ccccc23)ccc1O (centres undefined)	64*	1.1	1	0.4	-2
CCOC(=O)N1CCN(C(=O)c2ccc(N(Cc3ccccc3)S(C)(=O)=O)cc2)CC1	90*	1.9	0.3	0.1	68*
Cc1ccc(CNc2ccc(Cl)cc2[N+](=O)[O-])cc1	11	0.9	0.9	0.9	6
CCOC(=O)c1c(C)c(C(=O)Nc2ccccc2)c(C)n1CC	44	0.9	1	0.6	-4
COc1ccc(-c2c(NC(=O)c3ccco3)n(C)c3ccccc3c2=O)cc1	-21	0.9	1.1	1.2	-6
CCOc1ccccc1C1CC(=O)Nc2cc3c(cc21)OCO3 (centres undefined)	66*	0.9	0	0.3	98*
COc1cccc(-n2ccnc2SCC(=O)Nc2ccccc2)c1	47	0.9	0.2	0.5	80*

From PubChem
